This is a sample that favours compounds with a hit; in the whole collection about 1.7% have one here.
LYPLA2 counter: counter-screen for PME1 inhibitors: inhibitors of human LYPLA2 | recombinant LYPLA2, FP-Rh probe fluorescence polarization | hit rate 0.38% among 320,000 | O95372 | inhibition, % at 5.9 µM;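 active = inhibition above the screen-wide mean plus 3 SD, limit set per campaign, cut at about 26% in these data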;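 also: 0% = LYPLA2 with DMSO and 100% = wells lacking LYPLA2 enzyme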
Hck-Nef inh: blocks Nef-activated human Hck kinase; Recombinant Hck-YEEI plus Nef, Z-Lyte FRET kinase assay; hit rate 0.68% among 220,000; P08631; AID 463187; inhibition, % at 20 µM;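 active = Hck-Nef kinase inhibition above about 50%, limit read from the data; inactive = inhibition below that limit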;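 also: 0% = DMSO with Hck plus Nef and 100% = Hck alone without Nef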
PREPL inh: inhibits the human prolyl oligopeptidase-like enzyme; Q4J6C6; recombinant PREPL, fluorescence polarization activity-based probe; inhibition, % at 5.96 µM; hit rate 0.68% among 320,000; in the data active = inhibition above about 43%;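 also: 0% = enzyme with DMSO and 100% = wells lacking enzyme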
LYPLA1 counter: counter-screen for PME1 inhibitors: inhibitors of human LYPLA1. hit rate 0.16% among 320,000. recombinant LYPLA1, FP-Rh probe fluorescence polarization. inhibition, % at 5.9 µM. O75608;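 active = inhibition above the mean of all tested compounds plus 3 SD, set per campaign, cut at about 14% in these data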;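 also: inhibitors block serine hydrolase probe labeling of LYPLA1 so polarization falls; 0% = enzyme with DMSO and 100% = wells lacking LYPLA1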
p97 inhibitor: blocks human p97 ATPase activity; hit rate 0.42% among 220,000; recombinant p97 ATPase, Kinase-Glo ATP luminescence, 3 h; inhibition, % at 8 µM; in the data active = inhibition above about 15%;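 also: 0% = DMSO vehicle and 100% = wells lacking enzyme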
Target sequence (P55072 whole entry, looked up): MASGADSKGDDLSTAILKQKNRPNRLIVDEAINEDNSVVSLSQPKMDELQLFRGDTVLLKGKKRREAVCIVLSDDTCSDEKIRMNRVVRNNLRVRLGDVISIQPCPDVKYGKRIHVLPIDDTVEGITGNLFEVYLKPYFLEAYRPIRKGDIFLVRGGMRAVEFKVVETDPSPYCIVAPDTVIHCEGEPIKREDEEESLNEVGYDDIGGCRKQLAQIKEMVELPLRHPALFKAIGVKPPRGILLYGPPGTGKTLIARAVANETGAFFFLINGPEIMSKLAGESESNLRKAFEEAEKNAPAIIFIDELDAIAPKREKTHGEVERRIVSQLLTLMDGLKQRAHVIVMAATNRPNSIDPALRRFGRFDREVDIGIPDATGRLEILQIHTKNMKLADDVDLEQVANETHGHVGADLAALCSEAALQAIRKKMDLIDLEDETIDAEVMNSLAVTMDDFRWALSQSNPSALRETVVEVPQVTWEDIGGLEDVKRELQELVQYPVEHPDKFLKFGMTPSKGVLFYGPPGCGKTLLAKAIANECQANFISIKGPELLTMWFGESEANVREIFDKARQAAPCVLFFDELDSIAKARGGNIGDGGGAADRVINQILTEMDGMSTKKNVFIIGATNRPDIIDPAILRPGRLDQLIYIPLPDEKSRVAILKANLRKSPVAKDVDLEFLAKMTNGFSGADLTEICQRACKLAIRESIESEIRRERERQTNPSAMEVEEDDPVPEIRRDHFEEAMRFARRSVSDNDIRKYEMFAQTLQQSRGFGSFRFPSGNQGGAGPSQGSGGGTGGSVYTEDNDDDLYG
Rin1-Abl PPI inh: blocks binding of human Rin1 to Abl | P00519+Q13671 | inhibition, % at 7.35 µM | hit rate 0.4% among 360,000 | TR-FRET Rin1/Abl binding, biochemical | AID 588664; in the data active = inhibition above about 5%, passing the limit was not always enough
Rin1-Abl confirm: confirmation of inhibitors of human Rin1-Abl interaction; TR-FRET Rin1-Abl binding, purified proteins; AID 602124; hit rate 49% among 1,300; shares compounds with Rin1-Abl PPI inh; inhibition, % at 7.35 µM
GFP quench: GFP fluorescence interference artifact; shares compounds with Rin1-Abl PPI inh; inhibitors/quenchers counterscreen; inhibition, % at 6.75 µM; hit rate 8.5% among 1,300; AID 602125;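 also: ABL1-eGFP fusion protein alone without its partner RIN1-SBP; 0% = protein with vehicle and 100% = wells lacking protein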
* marks the source's active call; other numbers are inactive results; . = not tested or not shown; ! = a repeat was not active. Rule as the data show it, unless noted: active = inhibition above about 6.5%; inactive = the rest.

SMILES | LYPLA2 counter | Hck-Nef inh | PREPL inh | LYPLA1 counter | p97 inhibitor | Rin1-Abl PPI inh | Rin1-Abl confirm | GFP quench
O=C(c1ccncc1)N1CCN(C2CCCCC2)CC1 | -3.7 | -1.3 | 6.7 | -0.4 | 2.4 | 10.0* | 1.2 | -1.0
O=C(c1ccccc1)N(CCN1CCOCC1)C1(C(=O)Nc2ccccc2)CCCCC1 | 6.3 | -6.7 | -1.2 | 3.8 | -4.9 | 8.5* | -0.6 | -0.1
CCOC(=O)C1=C(C)Nc2nnnn2C1c1ccc(OC)c(Br)c1 (stereo not given) | 0.2 | 12.1 | -34.5 | 0.9 | 2.4 | 10.7* | -0.8 | -0.9
Cc1cccc(N2CCN(CC(O)COc3ccc(Cl)cc3)CC2)c1 (stereo not given) | 19.8 | 13.7 | 23.0 | 1.6 | 4.0 | 2.8 | . | .
CC(C)(C)OC(=O)N1CCC(C(=O)Nc2cccc(C(=O)NCCCCc3ccccc3)c2)CC1 | . | . | . | . | . | -3.7 | . | .
COc1ccc(N2CCN(C(=O)CCS(=O)(=O)c3ccc4c(c3)CCN4C(=O)C3CC3)CC2)cc1 | -6.0 | . | 7.8 | -0.3 | . | -2.7 | . | .
NC(=O)c1cccc(-c2ccnc3c2CC(C(=O)Nc2ccccc2)O3)c1 (stereo not given) | . | . | . | . | . | 12.1* | 8.6* | 0.2
COc1ccc(OC)c(NC(=O)CN2C(=O)C(=O)N(Cc3ccccc3)C2=O)c1 | 5.5 | . | 2.9 | -2.5 | . | -0.3 | . | .
O=C1C(Cl)=C(NCc2ccco2)C(=O)c2ccccc21 | . | . | . | . | . | -9.8 | . | .
CC(=O)c1c(C)[nH]c(C(=O)Nc2ccccc2N2CCOCC2)c1C | 5.1 | 24.9 | -24.6 | 1.2 | 4.3 | 4.7* | -2.9 | 0.3
CC1(Cc2ccc(OC(F)(F)F)cc2)C(=O)Nc2ccc(OC(F)(F)F)cc21 (stereo not given) | . | . | . | . | . | 7.4* | -1.7 | -1.2
CCN(CC)CCNc1ncnc2c1sc1nc(N3CCOCC3)c3c(c12)CCCC3 | 6.4 | 17.8 | 23.6 | -3.6 | 0.3 | 10.7* | 3.4 | -0.9
CCN(CC)c1ncnc2c1ncn2[C@H]1CN(Cc2ccncc2)C[C@@H](CO)O1 | . | . | . | . | . | 7.7* | -3.2 | -0.4
O=C(NNc1ccccc1[N+](=O)[O-])Nc1ccc(F)cc1F | 1.5 | . | 0.4 | 0.1 | . | 1.6 | . | .
CN(CC(=O)Nc1ccc(F)cc1)C(=O)c1ccccc1Sc1ccccc1C#N | . | . | . | . | . | 0.0 | . | .
CNC(=O)CSc1nnc(-c2cccnc2)n1-c1ccc(C)cc1 | 6.3 | 19.0 | -1.0 | 3.5 | 7.2 | 1.8 | . | .
O=c1[nH]c(Nc2ccccc2)cc2ccccc12 | 6.7 | 8.1 | 14.8 | 3.6 | 8.3 | 5.6* | 1.9 | -2.4
CCCN(CCC)S(=O)(=O)c1ccc(C(=O)NCc2ccc3c(c2)OCO3)cc1 | -0.6 | 1.1 | -2.5 | -1.6 | -6.8 | 6.3* | -1.2 | 2.3
O=c1cc(CO)oc(CN2CCCC2)c1O | -0.2 | -0.6 | 18.1 | 0.8 | -0.2 | 27.0* | 2.8 | 0.2
CS(=O)(=O)N(CC(=O)O)c1cc(C(F)(F)F)ccc1Cl | 1.6 | . | -0.4 | 0.9 | . | -0.9 | . | .
Cc1cc(C)c2c(c1)SC1=NC(c3ccccc3)(C(F)(F)F)NC(=O)N12 (stereo not given) | -0.5 | -1.0 | 6.6 | -3.7 | 1.0 | 7.0* | 1.9 | -1.0
CC1CCCCC12NC(=O)N(CC(=O)Nc1nccs1)C2=O (stereo not given) | . | . | 0.8 | . | . | 0.2 | . | .
CN1CCN(Cc2oc(CO)cc(=O)c2O)CC1 | 1.6 | 2.9 | -6.9 | -3.4 | 2.7 | 12.0* | -0.6 | -0.5
C/C(=N/Nc1ccc(C(=O)O)cc1)c1ccc(O)c(O)c1O | -6.7 | 8.0 | -1.7 | -4.1 | 3.4 | 28.7* | 31.8* | 8.4*
COc1ccc(CC(N)c2csc(NC(=O)NCCc3ccccc3)n2)cc1 (stereo not given) | . | . | . | . | . | 10.0* | 6.8* | 1.4
SMILES | LYPLA2 counter | Hck-Nef inh | PREPL inh | LYPLA1 counter | p97 inhibitor | Rin1-Abl PPI inh | Rin1-Abl confirm | GFP quench
COc1ccc(CCNC(=O)COc2ccc(-c3ccc(C#N)cc3)cc2)cc1 | -5.1 | 2.2 | -3.4 | -3.1 | 1.1 | -2.7 | . | .
CN(C)c1ccc(CNC(=O)C2(C)Cc3c(-c4cccc(C(N)=O)c4)ccnc3O2)cc1 (stereo not given) | . | . | . | . | . | 15.7* | 8.3* | 2.1
O=[N+]([O-])c1ccc(Oc2cccnc2)c([N+](=O)[O-])c1 | . | . | . | . | . | -2.1 | . | .
COc1ccc(-n2ncc3c(N4CCCCC4)ncnc32)cc1 | -3.3 | 0.5 | 5.0 | -1.9 | -2.1 | 6.1* | -4.5 | 0.7
CCOc1ccccc1Oc1c(C)oc2c(CN3CCN(CCO)CC3)c(O)ccc2c1=O | -1.2 | -0.7 | 16.0 | 0.1 | -1.9 | 4.8 | . | .
O=C(Cc1cnn(-c2ccccc2)c1)c1ccc(O)c(O)c1O | -12.2 | 0.4 | 17.1 | -12.8 | 12.1 | 12.7* | 2.4 | 11.2*
COc1cccc(Oc2ccc(C(F)(F)F)cc2NC(=O)CN2C(=O)NC3(CCCC3)C2=O)c1 | . | . | 13.0 | . | . | -1.1 | . | .
O=C(N/N=C/c1ccccn1)c1ccc(Cl)c(Cl)c1 | 0.6 | . | 11.2 | -1.9 | . | 3.7 | . | .
CN(C)CCCNC(=O)c1ccc(-c2cc(O)c3ncccc3c2)cc1 | . | . | 41.9 | . | . | 24.8* | 30.5* | 19.0*
COC(=O)CN1C(=O)[C@@H]2[C@H](C1=O)[C@@H]1CC(C(=O)OC)=C[C@@H](C(=O)OC)[C@@H]3C1=C(C(=O)[C@@]3(C)NC(=O)c1ccccc1)[C@@H]2C | 0.8 | . | -0.1 | 2.4 | . | 14.5* | 4.0 | 0.6
N#CC1=C2SCN(c3ccccc3)CN2C(=O)CC1c1ccccc1Cl (stereo not given) | 5.3 | -0.8 | 4.7 | -3.5 | -9.2 | -1.9 | . | .
CC(=O)Nc1ccc(-c2ccnc3c2CC(C)(C(=O)NCc2ccc(N4CCN(C)CC4)cc2)O3)cc1 (stereo not given) | . | . | . | . | . | 8.7* | 6.6* | -0.1
O=c1cc(-c2ccc(Cl)cc2)oc(=O)[nH]1 | -1.2 | 5.3 | -3.8 | -1.7 | -2.9 | -0.6 | . | .
COC(=O)Nc1nc(-c2ccc(F)cc2)c(C)s1 | -0.3 | 0.4 | 6.8 | -1.9 | 0.0 | 5.2* | -2.5 | -0.1
CC(=O)C12OC(C)(C)OC1CC1C3CCC4=CC(=O)C=CC4(C)C3(F)C(O)CC12C (stereo not given) | . | . | . | . | . | 0.8 | . | .
CN(CCc1ccccc1)C(=O)c1ccc(NC(=O)Cc2cccc(NC(=O)C3CCN(C(=O)c4ccccc4)CC3)c2)cc1 | . | . | . | . | . | 9.1* | 9.1* | 0.7
COc1cc2ccccc2cc1C(=O)N1CCc2ccccc21 | . | . | . | . | . | 2.0 | . | .
COc1cccc(/C=N/NC(=O)c2ccc(-n3cnnn3)cc2)c1 | . | . | . | . | . | 1.4 | . | .
COc1cc(C2C=C(Nc3ccccc3)C(=O)N2c2ccccc2)ccc1O (stereo not given) | 3.2 | -1.3 | 10.1 | 1.4 | 8.8 | 7.1* | -2.5 | -0.9
COc1cccc(COc2ccc3c(C)c(Cc4ccccc4)c(=O)oc3c2)c1 | 7.5 | 2.3 | -6.3 | 0.5 | 2.5 | 1.3 | . | .
COc1ccc(C(=O)[C@@H]2CC[C@](C)(C(=O)O)C2(C)C)cc1 | 1.9 | . | 5.1 | -2.1 | . | 0.0 | . | .
COc1cccc(C(=O)Nc2cccc(SC)c2)c1 | 1.1 | -1.0 | -7.4 | -5.7 | 0.3 | 6.3* | 0.2 | -0.4

Source: PubChem
